# Assay outcomes: PubChem, several laboratories
# CYP2C19 act = increases human CYP2C19 enzyme activity; P33261; recombinant CYP2C19, luciferin-H EGE luminescence; active compounds read high; 0 = fully inhibited enzyme, 1 = untreated enzyme; activation factor at 5 µM; 96,000 tested, under 10 active;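 active means activation factor of at least 2 at 5 µM in the primary screen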
# CYP2C9 act = activators of human CYP2C9; recombinant CYP2C9, luciferin-H conversion, luminescence; active compounds read high; factor 1 = untreated enzyme, 0 = blocked; activation factor at 5 µM; 96,000 tested, 1.4% active; AID 1024;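 active means activation factor of 2 or more for CYP2C9 at a 5 µM dose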
# Target sequence (P11712 whole entry, looked up): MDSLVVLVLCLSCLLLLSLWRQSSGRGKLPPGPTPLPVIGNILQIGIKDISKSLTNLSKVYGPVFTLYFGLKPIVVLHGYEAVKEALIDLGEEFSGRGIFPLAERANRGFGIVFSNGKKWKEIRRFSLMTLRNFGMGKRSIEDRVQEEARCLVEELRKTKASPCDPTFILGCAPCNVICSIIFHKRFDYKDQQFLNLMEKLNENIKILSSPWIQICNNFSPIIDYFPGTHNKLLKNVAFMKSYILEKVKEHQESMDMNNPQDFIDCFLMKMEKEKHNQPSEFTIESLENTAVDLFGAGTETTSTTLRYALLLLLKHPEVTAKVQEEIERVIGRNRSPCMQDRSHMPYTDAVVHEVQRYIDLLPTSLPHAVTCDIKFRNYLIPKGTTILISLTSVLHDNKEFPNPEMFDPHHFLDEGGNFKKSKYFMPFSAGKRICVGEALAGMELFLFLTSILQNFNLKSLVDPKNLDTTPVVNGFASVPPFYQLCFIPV
# CYP2C19 inhib = blocks human cytochrome P450 2C19; 96,000 tested, 21% active; CYP2C19 Supersomes, luciferin-H EGE luminescence, 30 min; AID 778; inhibition, % at 5 µM; P33261;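 active means CYP2C19 inhibition above a set limit at 5 µM in the primary screen, cut at about 50% in these data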
# Cav3 T inh = human Cav3.2 channel inhibition, primary screen; O95180; Cav3.2-expressing cells, Fluo-4 calcium fluorescence FDSS; active compounds read low; B-score at 10 µM; 100,000 tested, 4% active; AID 449739;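 active means single-dose well whose peak fluorescence ratio is a statistical outlier from its plate by either plate-standardised score or position-corrected B-score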
# CYP2C9 inhib = human CYP2C9 inhibition; P11712; CYP2C9 Supersomes, luciferin-H conversion, luminescence; inhibition, % at 5 µM; 96,000 tested, 20% active;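 active means blocking of liver enzyme CYP2C9 beyond about 50% at 5 µM, limit read from the data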
# A number is an active result; n = inactive; x = no result given. Hits are enriched below; roughly 27% of the tested compounds scored in any of these assays.
SMILES,CYP2C19 act,CYP2C9 act,CYP2C19 inhib,Cav3 T inh,CYP2C9 inhib
CCOc1ccc(N(CC(=O)Nc2cccc(F)c2)S(=O)(=O)c2c(C)noc2C)cc1,n,n,n,n,n
Cc1ccc(S(=O)(=O)N(Cc2nccn2C)C(C)C)cc1,n,n,n,n,n
COc1ccc(C2N=C(Nc3ccc(C)cc3)Nc3nc(C)cc(=O)n32)cc1 (centres undefined),n,n,n,n,n
O=C(CCSc1nc(-c2ccc3c(c2)OCO3)cc(C(F)(F)F)n1)NCc1ccccc1,x,x,x,n,x
c1ccc(CCn2nnnc2CN2CCc3ccccc32)cc1,n,n,98,n,86
CCNC(=O)COc1ccc(-c2ccccc2)cc1,n,n,62,n,n
Cc1cccc(C(=O)N2CCCCCC2)c1,n,n,52.1,n,n
CCOc1ccc(Cl)cc1S(=O)(=O)N1CCN(c2ccc(C)c(C)c2)CC1,n,n,100,n,60
COc1ccc(CCSc2nnc(C3CCCCC3)n2N)cc1,n,n,57.5,n,51.9
O=C(Nc1ccncc1)c1cccs1,n,n,n,n,52
COc1ccccc1C1(O)CCN(C(=O)c2cccs2)CC1,n,n,n,x,54
Cc1ccc(C(=O)n2c(=S)nc3ccccn32)cc1,n,n,n,x,n
COc1ccccc1N1CCN(C(=O)c2oc3cc(C)c(C)cc3c2C)CC1,n,n,n,n,73.6
COc1cccc(-n2nc(-c3ccnn3-c3ccc(F)cc3)c(=O)n(C)c2=O)c1,n,n,67,n,80
O=C(c1ccccc1NS(=O)(=O)c1cccs1)N1CCOCC1,x,x,x,n,x
CCS(=O)(=O)NCc1ccc2c(c1)cc(C)n2C,n,n,54,n,60
CCC(C)n1c(=N)c(C#N)cc2c(=O)n3ccccc3nc21 (centres undefined),x,x,x,n,x
O=C(C1=C[C@@H](C2CC2)C[C@@H](OCCCCO)O1)N1CCN(Cc2ccc3c(c2)OCO3)CC1,x,x,x,n,x
O=C(Nc1ccc(N2CCN(C(=O)c3ccc(Cl)cc3)CC2)cc1)c1cc2ccccc2o1,n,n,n,n,n
O=C(Cc1ccc(-n2c(=S)[nH]c3ccccc3c2=O)cc1)N1CCN(c2ccccc2)CC1,n,n,55.0,n,n
CCOc1cc(S(=O)(=O)n2c(C)nc3ccccc32)ccc1F,n,n,99.0,n,85.6
Cc1ccc(C2CC(=O)NC(SCCC(C)C)=C2C#N)cc1 (centres undefined),n,n,n,n,55.8
O=C(c1ccccc1)c1coc2ccc(O)c(Cl)c12,n,n,90,n,64
C[N+]1(CC(=O)OCCCc2ccccc2)CCOCC1,n,n,n,n,n
O=C(CNS(=O)(=O)c1ccc(Br)cc1)N1CCN(c2ccc(F)cc2)CC1,x,x,x,-7.77,x
SMILES,CYP2C19 act,CYP2C9 act,CYP2C19 inhib,Cav3 T inh,CYP2C9 inhib
COC(=O)C1=C(CCc2ccccc2)NC(=O)NC1c1ccc(Cl)cc1 (centres undefined),x,x,x,n,x
CC1CCN(C(=O)COC(=O)c2ccc(Br)o2)CC1,n,n,60.5,n,n
CCCc1[nH][nH]c(=O)c1C(c1ccc(Cl)cc1)C(C#N)C#N (centres undefined),x,x,x,n,x
Cc1ccc(N(C(C)C(=O)Nc2ccc3c(c2)OCO3)S(C)(=O)=O)cc1 (centres undefined),n,n,66.8,n,n
CCOC(=O)c1c(NC(=O)c2ccoc2C)sc(C)c1C,n,n,n,n,n
CCOC(=O)c1cccc(NC(=O)c2cccnc2)c1,n,n,n,n,n
CC(C)C12CN3CC(C(C)C)(CN(C1)C3c1ccccc1)C2O (centres undefined),n,n,n,n,n
CCCn1nnnc1NCc1ccccc1OCc1ccc(F)cc1,n,n,88,n,89
COCCn1c(N)c(C(=O)OCc2ccccc2)c2nc3ccccc3nc21,n,n,n,n,62
O=C(CCCn1c(=S)[nH]c2ccccc2c1=O)NCc1ccco1,n,n,n,n,n
